High-throughput results as filed in PubChem BioAssay.
The list is not random: actives were taken first. Their share in the collection is about 2.2%.
HUVEC tox IL1B – cytotoxicity in IL-1B stimulated HUVEC, primary screen, cytotoxicity control for IL-1B NFkB translocation project, imaging, Hoechst nuclear count, IL-1B stimulus | 94,000 compounds, 0.41% hits | cell count reduction, % at 2 µM | HUVEC cell count loss;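 active = cell count reduction more than 3 SD above the screen-wide mean, cut at about 70% in these data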;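 also: normalized per plate to untreated control cells as the no-loss baseline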
PLK1 kinase inh – human PLK1 kinase inhibitors, primary screen, biochemical, TR-FRET | Serine/threonine-protein kinase PLK1 (Homo sapiens), P53350 | recombinant PLK1 kinase, TR-FRET peptide phosphorylation | inhibition, % at 10 µM | 97,000 compounds, 0.53% hits;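 active = inhibition of 50% or more in the single-concentration screen; inactive = inhibition below 50%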;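 also: 0% = DMSO max control and 100% = H-89 dihydrochloride min control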
Target sequence (P53350 whole entry, looked up): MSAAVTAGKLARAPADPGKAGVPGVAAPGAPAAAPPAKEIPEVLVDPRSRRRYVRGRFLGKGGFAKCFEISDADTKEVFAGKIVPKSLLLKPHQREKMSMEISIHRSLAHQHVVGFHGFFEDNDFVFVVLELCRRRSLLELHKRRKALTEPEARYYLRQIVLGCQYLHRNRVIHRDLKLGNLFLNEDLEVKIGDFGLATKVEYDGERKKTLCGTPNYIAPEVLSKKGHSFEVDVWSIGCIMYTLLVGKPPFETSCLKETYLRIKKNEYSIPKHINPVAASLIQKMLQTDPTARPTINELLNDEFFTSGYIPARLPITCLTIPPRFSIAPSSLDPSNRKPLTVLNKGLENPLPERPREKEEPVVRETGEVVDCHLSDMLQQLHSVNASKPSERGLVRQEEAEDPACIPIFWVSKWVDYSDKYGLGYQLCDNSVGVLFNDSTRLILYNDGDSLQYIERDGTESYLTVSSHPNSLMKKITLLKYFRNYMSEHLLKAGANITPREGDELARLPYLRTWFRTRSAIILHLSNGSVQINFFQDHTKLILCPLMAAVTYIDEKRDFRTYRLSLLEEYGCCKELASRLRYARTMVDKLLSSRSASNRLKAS
PLK1 PBD inh – Plk1 polo box domain binding inhibitors, primary screen, biochemical, fluorescence polarization; inhibition, %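 (tested at about 20 µM)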; AID 693, 2007; 97,000 compounds, 0.13% hits; Plk1 PBD phosphopeptide binding; in the data active = inhibition above about 34%, passing the limit was not always enough
IL1B NFkB inh – inhibitors of IL-1B driven NFkB p65 nuclear import, primary screen, imaging, HUVEC, IL-1B stimulus, high-content imaging | HUVEC IL-1B NFkB p65 nuclear translocation imaging | inhibition, % at 2 µM | 94,000 compounds, 0.43% hits | AID 796, 2007;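 active = inhibition above about 30% together with a positive call from visual inspection of the well image, limit read from the data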;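 also: nuclear over cytoplasmic p65 intensity ratio measured by imaging; 0% = IL-1B stimulated DMSO wells and 100% = unstimulated DMSO wells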
PTK2B oligo ant – antagonists of Pyk2 self-association, primary screen, Q293 cells, FERM NanoBiT luminescence, HTS; Protein-tyrosine kinase 2-beta (Homo sapiens), Q14289; stronger effect = lower value; z-score (the deposit names both 25 µM and 10 µM); 99,000 compounds, 0.83% hits; AID 1347419, 2020;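 active = Z-score of -3 or lower, scaled per plate to the spread of control and sample wells; inactive = z-score above -3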;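 also: negative z-score means lost luminescence so less FERM oligomerization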
NFkB transloc pot – enhancers of NFkB p65 translocation in HUVEC – imaging, IL-1B stimulus, high-content imaging, primary screen. HUVEC IL-1B NFkB p65 nuclear translocation imaging. activation, % at 2 µM. 94,000 compounds, 0.3% hits;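 active = activation above 40%, about the mean plus 3 SD, also judged a hit on visual image review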;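 also: percent activation is computed from the nuclear over cytoplasmic p65 intensity ratio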
PLK1 confirm – PLK1 kinase activity inhibitors, confirmation, biochemical, TR-FRET, duplicate runs. shares compounds with PLK1 kinase inh. recombinant PLK1 kinase, TR-FRET peptide phosphorylation. inhibition, % at 10 µM. 210 compounds, 20% hits. AID 744, 2007;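 active = inhibition at or above 50% in each of two repeat confirmation tests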;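 also: 0% = DMSO max control and 100% = H-89 kinase-blocked min control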
Plk1 interf – compound interference with Plk1 assay readout, artefact control for Plk1 kinase inhibitor project, biochemical, TR-FRET, compound added post-reaction. shares compounds with PLK1 kinase inh. inhibition (interference), % at 10 µM. AID 756, 2007. 210 tested, under 10 active;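 active = both duplicate runs show 50% or greater inhibition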;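 also: 0% = DMSO max control and 100% = H-89 min control inhibited reaction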
An asterisk follows results filed as active.

`O=C(c1ccco1)N1CCN=C1SCc1ccccc1F` gave PLK1 kinase inh 78*, PLK1 PBD inh 14, PLK1 confirm -9 and Plk1 interf -59.
Cc1ccc(C(=O)c2coc3c2C(=O)C(=O)c2ccccc2-3)cc1 was read as PLK1 kinase inh -3, PLK1 PBD inh 11 and PTK2B oligo ant -2.4.
`O=C(CCc1ccc(S(=O)(=O)N2CCOCC2)cc1)N1CCN(Cc2ccc3c(c2)OCO3)CC1` gave HUVEC tox IL1B -8, PLK1 kinase inh -7, PLK1 PBD inh -34, IL1B NFkB inh 0, PTK2B oligo ant 1.3 and NFkB transloc pot 0.
`Cc1cccc(-n2ncc3c(NCCc4ccc(S(N)(=O)=O)cc4)ncnc32)c1` gave PLK1 kinase inh 71*, PLK1 PBD inh -5, PLK1 confirm -16 and Plk1 interf -56.
For COc1ccccc1Nc1nc(N)nc(CN2CCOCC2)n1 the results were PLK1 kinase inh 72*, PLK1 PBD inh 23, PLK1 confirm -8 and Plk1 interf -52.
Screening CC(C)c1ccc(-c2nc(N3CCCC3)nc3n[nH]c(N)c23)cc1 returned PTK2B oligo ant -0.93.
Screening CCOC(=O)C1CCN(S(=O)(=O)c2c(C)n[nH]c2C)CC1 returned HUVEC tox IL1B 19, PLK1 kinase inh -15, PLK1 PBD inh 8, IL1B NFkB inh -32, PTK2B oligo ant 0.51 and NFkB transloc pot 31.
For NC(=O)c1ccc(C(F)(F)F)n(Cc2ccc(Cl)cc2)c1=O the results were HUVEC tox IL1B -61, PLK1 kinase inh 81*, PLK1 PBD inh -19, IL1B NFkB inh -16, PTK2B oligo ant -0.01, NFkB transloc pot 16, PLK1 confirm 56* and Plk1 interf -49.
For Cc1ccccc1-c1nc(CS(=O)CC(=O)NCc2ccccc2)c(C)o1 (configuration not stated) the results were PLK1 kinase inh 79*, PLK1 PBD inh -6, PLK1 confirm -17 and Plk1 interf -54.
Screening Cc1oc(-c2ccc(Cl)cc2)nc1CN1CCCC(C(=O)NCCCN2CCCC2=O)C1 (configuration not stated) returned PLK1 kinase inh 73*, PLK1 PBD inh -34, PLK1 confirm -10 and Plk1 interf -56.
`C=CCNC(=O)NC(=O)COC(=O)c1cccnc1SC` gave HUVEC tox IL1B 5, PLK1 kinase inh -3, PLK1 PBD inh 6, IL1B NFkB inh -8, PTK2B oligo ant 1.2 and NFkB transloc pot 8.
Screening CN1C(=O)/C(=C2/C=Cc3ccccc3N2CCCS(=O)(=O)O)SC1=S returned HUVEC tox IL1B 20, PLK1 kinase inh -31, PLK1 PBD inh -11, IL1B NFkB inh 10, PTK2B oligo ant -2.1 and NFkB transloc pot -10.
For O=C(O)C1C2C=CC(C2)C1C(=O)Nc1ccc2c(c1)OCCO2 (configuration not stated) the results were HUVEC tox IL1B 1, PLK1 kinase inh -7, PLK1 PBD inh 7, IL1B NFkB inh -6, PTK2B oligo ant -0.21 and NFkB transloc pot 7.
